Source: the supplement of paper PMC10849652
Of roughly 8,800 targets only a part is listed; those with a hit were picked by preference. About 0.5% of all pairs of compound and target were hits.

Assays:
Assay in all cases: log2 fold change, soluble protein after heating vs DMSO (PISA); higher = thermal stabilisation; K562 lysate, 10 uM; active = over 0.2 and 3.5 SD of the protein, either way, in both replicates (recomputed)
alvocidib = compound: CN1CC[C@H](c2c(O)cc(O)c3c(=O)cc(-c4ccccc4Cl)oc23)[C@H](O)C1 [alvocidib]
Summary of the method: (§1)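 Values give the log-two fold change in thermal stability against solvent controls, from duplicates. Crude K562 extract at 1 mg/mL protein, made by dounce homogenisation in PBS pH 7.4 with 1 mM MgCl2, was treated with 10 μM compound for 30 min. After 3 min heating across 48°C-58°C, aliquots were pooled, adjusted to 0.5% NP-40 at 4°C and centrifuged at 21,000xg for 90 min. The supernatant was measured by TMTpro 16plex LC-MS/MS with channel sums equalised.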

Tubastatin A = compound: CN1CCc2c(c3ccccc3n2Cc2ccc(C(=O)NO)cc2)C1 [Tubastatin A]
Summary of the method: as §1

[1] = compound: CNC(=O)C1=CC=CC=C1NC2=NC(=NC=C2Cl)NC3=C(C=C(C=C3)N4CCOCC4)OC
Summary of the method: as §1

defactinib = compound: CNC(=O)c1ccc(Nc2ncc(C(F)(F)F)c(NCc3nccnc3N(C)S(C)(=O)=O)n2)cc1 [defactinib]
Summary of the method: as §1

[2] = compound: CNc1nc(-c2ccc3c(N)n[nH]c3c2)cc(N2C[C@@H](C(=O)NC3CCCCC3)CC[C@H]2C)n1
Summary of the method: as §1

encorafenib = compound: COC(=O)N[C@@H](C)CNc1nccc(-c2cn(C(C)C)nc2-c2cc(Cl)cc(NS(C)(=O)=O)c2F)n1 [encorafenib]
Summary of the method: as §1

[3] = compound: COC(=O)[C@H](CCSC)NC(=O)C1=C(C=C(C=C1)NC[C@H](CS)N)C2=CC=CC=C2
Summary of the method: as §1

alisertib = compound: COc1cc(Nc2ncc3c(n2)-c2ccc(Cl)cc2C(c2c(F)cccc2OC)=NC3)ccc1C(=O)O [alisertib]
Summary of the method: as §1

[4] = compound: COc1cc2nc(-c3cc(F)ccc3O)nc(N[C@@H]3CNC[C@H]3C(C)(C)O)c2cc1OC
Summary of the method: as §1

gefitinib = compound: COc1cc2ncnc(Nc3ccc(F)c(Cl)c3)c2cc1OCCCN1CCOCC1 [gefitinib]
Summary of the method: as §1

lapatinib = compound: CS(=O)(=O)CCNCc1ccc(-c2ccc3ncnc(Nc4ccc(OCc5cccc(F)c5)c(Cl)c4)c3c2)o1 [lapatinib]
Summary of the method: as §1

pictilisib = compound: CS(=O)(=O)N1CCN(Cc2cc3nc(-c4cccc5[nH]ncc45)nc(N4CCOCC4)c3s2)CC1 [pictilisib]
Summary of the method: as §1

crizotinib = compound: C[C@@H](Oc1cc(-c2cnn(C3CCNCC3)c2)cnc1N)c1c(Cl)ccc(F)c1Cl [crizotinib]
Summary of the method: as §1

[5] = compound: C[C@H](C1=CC=C(C=C1)C(=O)NC2=C3C=CNC3=NC=C2)N
Summary of the method: as §1

duvelisib = compound: C[C@H](Nc1ncnc2nc[nH]c12)c1cc2cccc(Cl)c2c(=O)n1-c1ccccc1 [duvelisib]
Summary of the method: as §1

gandotinib = compound: Cc1cc(Nc2cc(CN3CCOCC3)c3nc(C)c(Cc4ccc(Cl)cc4F)n3n2)n[nH]1 [gandotinib]
Summary of the method: as §1

tozasertib = compound: Cc1cc(Nc2cc(N3CCN(C)CC3)nc(Sc3ccc(NC(=O)C4CC4)cc3)n2)n[nH]1 [tozasertib]
Summary of the method: as §1

doramapimod = compound: Cc1ccc(-n2nc(C(C)(C)C)cc2NC(=O)Nc2ccc(OCCN3CCOCC3)c3ccccc23)cc1 [doramapimod]
Summary of the method: as §1

bafetinib = compound: Cc1ccc(NC(=O)c2ccc(CN3CC[C@H](N(C)C)C3)c(C(F)(F)F)c2)cc1Nc1nccc(-c2cncnc2)n1 [bafetinib]
Summary of the method: as §1

[6] = compound: Cc1cccc(CC(=O)N2CCc3c2ccc(-c2cn(C)c4ncnc(N)c24)c3F)n1
Summary of the method: as §1

Measured: log2 fold change

NDC1 (UniProt Q9BTX1)
UniProt Q9BTX1, sequence (Q9BTX1 whole entry, looked up): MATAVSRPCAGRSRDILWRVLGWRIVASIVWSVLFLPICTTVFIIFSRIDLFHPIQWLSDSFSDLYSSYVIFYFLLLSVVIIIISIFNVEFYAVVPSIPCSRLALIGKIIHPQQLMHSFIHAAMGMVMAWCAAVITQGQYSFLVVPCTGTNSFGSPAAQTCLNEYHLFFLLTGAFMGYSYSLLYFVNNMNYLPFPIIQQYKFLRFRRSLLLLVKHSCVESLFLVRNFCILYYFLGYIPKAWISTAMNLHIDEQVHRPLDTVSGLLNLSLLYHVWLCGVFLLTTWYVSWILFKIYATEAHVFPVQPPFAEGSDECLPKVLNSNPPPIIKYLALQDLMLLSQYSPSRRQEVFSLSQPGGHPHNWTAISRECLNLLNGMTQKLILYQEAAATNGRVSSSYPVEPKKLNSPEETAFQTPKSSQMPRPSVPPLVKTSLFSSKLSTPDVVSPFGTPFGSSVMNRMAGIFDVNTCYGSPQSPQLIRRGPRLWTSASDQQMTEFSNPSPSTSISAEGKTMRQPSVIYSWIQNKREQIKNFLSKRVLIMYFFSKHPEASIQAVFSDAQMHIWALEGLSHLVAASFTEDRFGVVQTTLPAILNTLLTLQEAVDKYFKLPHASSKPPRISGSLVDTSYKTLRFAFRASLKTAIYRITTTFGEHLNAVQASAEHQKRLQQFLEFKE
active: [3] -0.297 | [5] -0.333 | [6] 0.296
inactive: alvocidib -0.131 | Tubastatin A -0.046 | [1] -0.001 | defactinib -0.058 | [2] -0.044 | encorafenib 0.03 | alisertib 0.011 | [4] 0.047 | gefitinib -0.031 | lapatinib -0.087 | pictilisib -0.012 | crizotinib -0.027 | duvelisib -0.044 | gandotinib 0.185 | tozasertib -0.01 | doramapimod -0.001 | bafetinib -0.066

NELFCD (UniProt Q8IXH7)
UniProt Q8IXH7, sequence (Q8IXH7 whole entry, looked up): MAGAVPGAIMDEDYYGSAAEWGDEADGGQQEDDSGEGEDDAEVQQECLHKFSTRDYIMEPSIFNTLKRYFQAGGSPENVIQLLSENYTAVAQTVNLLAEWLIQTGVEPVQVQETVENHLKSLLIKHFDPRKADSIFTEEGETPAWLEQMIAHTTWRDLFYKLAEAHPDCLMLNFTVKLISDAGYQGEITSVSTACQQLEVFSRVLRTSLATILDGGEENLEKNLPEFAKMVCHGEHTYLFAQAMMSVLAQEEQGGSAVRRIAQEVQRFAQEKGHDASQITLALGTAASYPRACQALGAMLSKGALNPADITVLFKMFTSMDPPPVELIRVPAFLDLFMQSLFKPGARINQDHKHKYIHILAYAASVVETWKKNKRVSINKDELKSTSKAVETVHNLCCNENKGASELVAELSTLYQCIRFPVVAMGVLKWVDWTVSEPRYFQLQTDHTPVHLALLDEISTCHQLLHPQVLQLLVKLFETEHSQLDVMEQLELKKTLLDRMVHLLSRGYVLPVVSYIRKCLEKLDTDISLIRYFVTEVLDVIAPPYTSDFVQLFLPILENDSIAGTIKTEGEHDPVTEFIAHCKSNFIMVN
inactive: alvocidib 0.015 | Tubastatin A -0.148 | [1] 0.047 | defactinib 0.041 | [2] -0.055 | encorafenib 0 | [3] 0.073 | alisertib 0.023 | [4] -0.006 | gefitinib -0.009 | lapatinib -0.035 | pictilisib -0.048 | crizotinib -0.043 | [5] 0.074 | duvelisib 0.017 | gandotinib -0.087 | tozasertib -0.025 | doramapimod 0.045 | bafetinib -0.105 | [6] -0.029

NF1 (UniProt P21359)
UniProt P21359, sequence (P21359 whole entry, looked up): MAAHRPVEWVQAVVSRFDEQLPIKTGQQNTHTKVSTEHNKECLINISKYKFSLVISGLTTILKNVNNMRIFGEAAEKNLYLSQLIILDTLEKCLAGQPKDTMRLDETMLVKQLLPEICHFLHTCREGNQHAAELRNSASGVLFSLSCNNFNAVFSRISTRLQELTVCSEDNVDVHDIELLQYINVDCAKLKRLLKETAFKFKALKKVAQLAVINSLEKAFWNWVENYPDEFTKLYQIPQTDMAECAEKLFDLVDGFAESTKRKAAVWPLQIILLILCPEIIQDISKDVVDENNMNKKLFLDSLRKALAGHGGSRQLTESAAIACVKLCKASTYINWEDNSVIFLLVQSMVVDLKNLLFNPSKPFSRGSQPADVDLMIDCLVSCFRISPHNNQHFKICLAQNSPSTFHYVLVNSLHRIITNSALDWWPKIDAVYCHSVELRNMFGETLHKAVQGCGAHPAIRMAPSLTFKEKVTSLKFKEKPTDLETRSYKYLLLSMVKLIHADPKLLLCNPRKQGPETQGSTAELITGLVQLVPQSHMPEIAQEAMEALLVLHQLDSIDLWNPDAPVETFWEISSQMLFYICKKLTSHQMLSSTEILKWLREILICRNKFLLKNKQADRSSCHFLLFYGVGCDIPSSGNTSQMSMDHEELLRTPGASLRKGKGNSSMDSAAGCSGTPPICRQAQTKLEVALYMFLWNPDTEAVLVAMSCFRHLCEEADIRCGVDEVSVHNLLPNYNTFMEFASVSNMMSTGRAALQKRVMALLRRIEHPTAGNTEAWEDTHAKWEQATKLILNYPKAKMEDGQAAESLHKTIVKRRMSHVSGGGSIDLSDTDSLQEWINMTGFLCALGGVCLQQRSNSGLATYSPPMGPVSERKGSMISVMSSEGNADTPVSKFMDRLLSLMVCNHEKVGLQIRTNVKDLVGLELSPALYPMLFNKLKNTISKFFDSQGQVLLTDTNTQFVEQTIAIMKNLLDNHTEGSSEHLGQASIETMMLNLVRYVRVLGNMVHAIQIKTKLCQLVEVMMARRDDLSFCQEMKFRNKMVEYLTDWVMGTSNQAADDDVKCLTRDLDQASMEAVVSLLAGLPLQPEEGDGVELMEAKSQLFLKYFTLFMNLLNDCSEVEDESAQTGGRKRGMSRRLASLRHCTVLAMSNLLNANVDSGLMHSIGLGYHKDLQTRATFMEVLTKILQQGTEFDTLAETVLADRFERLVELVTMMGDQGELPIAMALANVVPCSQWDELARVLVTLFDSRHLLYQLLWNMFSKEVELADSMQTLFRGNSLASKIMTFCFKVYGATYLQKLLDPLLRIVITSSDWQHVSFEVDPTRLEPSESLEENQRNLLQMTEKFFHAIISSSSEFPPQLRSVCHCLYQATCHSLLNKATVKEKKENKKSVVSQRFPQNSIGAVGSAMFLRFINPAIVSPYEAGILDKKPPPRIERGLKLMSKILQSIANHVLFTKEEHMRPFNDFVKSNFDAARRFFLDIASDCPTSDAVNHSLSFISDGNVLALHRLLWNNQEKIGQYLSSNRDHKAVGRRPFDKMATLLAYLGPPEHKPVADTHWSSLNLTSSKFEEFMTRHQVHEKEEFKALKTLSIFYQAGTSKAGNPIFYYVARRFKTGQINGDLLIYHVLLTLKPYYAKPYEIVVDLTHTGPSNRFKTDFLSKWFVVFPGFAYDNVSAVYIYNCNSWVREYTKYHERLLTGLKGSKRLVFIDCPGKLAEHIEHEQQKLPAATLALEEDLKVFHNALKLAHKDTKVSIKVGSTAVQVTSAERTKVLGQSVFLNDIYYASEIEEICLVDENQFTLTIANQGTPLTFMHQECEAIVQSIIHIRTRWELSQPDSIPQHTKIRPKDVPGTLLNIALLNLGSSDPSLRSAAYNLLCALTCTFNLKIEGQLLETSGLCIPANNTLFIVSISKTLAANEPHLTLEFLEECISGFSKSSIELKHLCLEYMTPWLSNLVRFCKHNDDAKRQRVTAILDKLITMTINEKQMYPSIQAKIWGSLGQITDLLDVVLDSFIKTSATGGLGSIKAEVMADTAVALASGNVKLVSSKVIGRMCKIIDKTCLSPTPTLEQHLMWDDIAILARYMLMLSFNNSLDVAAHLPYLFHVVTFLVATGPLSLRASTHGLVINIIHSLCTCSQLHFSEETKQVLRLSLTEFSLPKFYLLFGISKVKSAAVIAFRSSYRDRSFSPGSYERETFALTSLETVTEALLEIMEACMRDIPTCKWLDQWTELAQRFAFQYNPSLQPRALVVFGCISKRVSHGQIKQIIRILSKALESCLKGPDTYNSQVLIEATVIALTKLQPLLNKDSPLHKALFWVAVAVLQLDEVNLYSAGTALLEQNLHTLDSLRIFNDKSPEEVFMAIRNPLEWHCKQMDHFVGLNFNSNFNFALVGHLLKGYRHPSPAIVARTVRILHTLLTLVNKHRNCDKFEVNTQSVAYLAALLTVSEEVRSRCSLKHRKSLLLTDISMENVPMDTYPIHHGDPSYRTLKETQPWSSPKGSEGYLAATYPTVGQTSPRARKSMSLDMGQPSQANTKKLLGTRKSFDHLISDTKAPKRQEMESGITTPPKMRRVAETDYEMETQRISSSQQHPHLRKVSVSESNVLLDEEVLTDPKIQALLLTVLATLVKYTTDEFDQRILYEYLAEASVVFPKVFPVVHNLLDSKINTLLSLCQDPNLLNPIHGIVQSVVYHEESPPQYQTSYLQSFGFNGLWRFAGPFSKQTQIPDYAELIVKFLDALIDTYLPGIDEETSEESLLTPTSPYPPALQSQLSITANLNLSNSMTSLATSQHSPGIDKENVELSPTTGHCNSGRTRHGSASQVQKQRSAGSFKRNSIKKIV
inactive: alvocidib 0.03 | Tubastatin A -0.098 | [1] 0.029 | defactinib 0.012 | [2] 0.009 | encorafenib 0.026 | [3] -0.267 | alisertib 0.03 | [4] 0.006 | gefitinib 0.058 | lapatinib -0.034 | pictilisib -0.022 | crizotinib -0.075 | [5] -0.031 | duvelisib -0.001 | gandotinib -0.108 | tozasertib -0.014 | doramapimod -0.009 | bafetinib -0.041 | [6] 0.049

PAXBP1 (UniProt Q9Y5B6)
inactive: alvocidib -0.043 | Tubastatin A -0.069 | [1] 0.015 | defactinib 0.005 | [2] -0.004 | encorafenib 0.018 | alisertib 0.013 | [4] -0.003 | gefitinib -0.038 | lapatinib 0.002 | pictilisib -0.077 | crizotinib -0.027 | [5] -0.037 | duvelisib -0.008 | gandotinib -0.029 | tozasertib 0.012 | doramapimod 0.038 | bafetinib -0.024 | [6] 0.002
active: [3] 0.29

NUSAP1 (UniProt Q9BXS6)
UniProt Q9BXS6, sequence (Q9BXS6 whole entry, looked up): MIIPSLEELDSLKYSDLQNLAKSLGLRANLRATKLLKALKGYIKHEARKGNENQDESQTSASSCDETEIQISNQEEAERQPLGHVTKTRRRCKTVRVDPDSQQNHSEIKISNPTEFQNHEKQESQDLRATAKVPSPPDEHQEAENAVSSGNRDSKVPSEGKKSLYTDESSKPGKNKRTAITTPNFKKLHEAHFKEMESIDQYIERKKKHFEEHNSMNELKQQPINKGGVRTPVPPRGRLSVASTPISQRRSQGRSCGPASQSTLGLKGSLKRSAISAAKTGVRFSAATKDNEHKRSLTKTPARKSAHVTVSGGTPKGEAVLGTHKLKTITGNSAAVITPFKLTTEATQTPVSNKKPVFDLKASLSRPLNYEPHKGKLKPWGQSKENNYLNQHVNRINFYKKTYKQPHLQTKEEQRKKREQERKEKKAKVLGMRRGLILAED
active: [5] -0.334 | [6] 0.217
inactive: alvocidib -0.17 | Tubastatin A 0.029 | [1] -0.02 | defactinib 0.027 | [2] 0.07 | encorafenib 0.012 | [3] -0.028 | alisertib 0.01 | [4] -0.002 | gefitinib -0.012 | lapatinib -0.004 | pictilisib -0.018 | crizotinib 0.045 | duvelisib -0.022 | gandotinib 0.141 | tozasertib -0.001 | doramapimod -0.011 | bafetinib 0.008

MTHFD1L (UniProt B7ZM99)
inactive: alvocidib 0.029 | Tubastatin A -0.084 | [1] 0.02 | defactinib 0.034 | [2] -0.01 | encorafenib -0.041 | [3] 0.072 | alisertib 0.032 | [4] 0.009 | gefitinib -0.007 | lapatinib -0.075 | pictilisib -0.036 | crizotinib -0.036 | [5] 0.017 | duvelisib 0.026 | gandotinib -0.039 | tozasertib 0.002 | doramapimod 0.035 | bafetinib -0.054 | [6] 0.018

NEK7 (UniProt Q8TDX7)
UniProt Q8TDX7, sequence (Q8TDX7 whole entry, looked up): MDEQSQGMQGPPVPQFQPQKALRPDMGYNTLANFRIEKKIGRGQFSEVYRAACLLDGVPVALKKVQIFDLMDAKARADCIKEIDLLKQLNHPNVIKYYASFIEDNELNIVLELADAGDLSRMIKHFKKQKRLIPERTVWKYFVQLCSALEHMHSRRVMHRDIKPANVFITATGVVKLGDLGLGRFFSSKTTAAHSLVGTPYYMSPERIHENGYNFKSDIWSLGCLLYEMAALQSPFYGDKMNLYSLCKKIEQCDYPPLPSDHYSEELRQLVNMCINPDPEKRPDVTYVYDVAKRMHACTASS
inactive: alvocidib -0.055 | Tubastatin A -0.113 | defactinib 0.007 | [2] -0.013 | encorafenib 0 | [3] 0.003 | alisertib 0.038 | [4] 0.057 | gefitinib -0.049 | lapatinib -0.035 | pictilisib -0.018 | crizotinib -0.045 | [5] -0.062 | duvelisib -0.026 | gandotinib -0.031 | tozasertib -0.022 | doramapimod 0.016 | bafetinib -0.026 | [6] 0.15
active: [1] 0.552

MYH11 isoform 2 (UniProt P35749)
active: [5] 0.279
inactive: alvocidib -0.042 | Tubastatin A -0.069 | [1] -0.028 | defactinib -0.083 | [2] 0.031 | encorafenib -0.002 | [3] 0.07 | alisertib 0.002 | [4] -0.005 | gefitinib 0.031 | lapatinib 0.075 | pictilisib -0.002 | crizotinib 0.054 | duvelisib 0.055 | gandotinib -0.004 | tozasertib 0.031 | doramapimod -0.044 | bafetinib 0.303 | [6] -0.018
